# Screens (PubChem BioAssay)
# PDI inh: blocks human protein disulfide isomerase activity | P07237 | PDI insulin aggregation turbidity, A650, 90 min | inhibition, % at 10 µM | actives 0.052% (n = 350,000);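 active = mean inhibition across replicates of 30% or more, whatever share of single replicates reach that level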
# ARNT TACC3 PPI: disruptors of human ARNT/TACC3 interaction. Q9Y6A5. AlphaScreen His-ARNT PAS-B/GST-TACC3 binding, luminescence; TACC3 fragment carries E629A point mutation. inhibition, % at 9.99 µM. actives 0.66% (n = 390,000);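 active = mean inhibition of replicates at least 50% and at least half of replicates each reaching 50%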
# ALR H2O2 inh: human ALR oxidase inhibition via reduced H2O2. AID 485317. actives 3.8% (n = 290,000). purified ALR, DTT oxidation, H2O2 HRP-luminol luminescence. inhibition, % (concentration not given with the values);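 active = mean replicate inhibition above about 79%, with every replicate also reaching it, limit read from the data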
# Target sequence (P55789 whole entry, looked up): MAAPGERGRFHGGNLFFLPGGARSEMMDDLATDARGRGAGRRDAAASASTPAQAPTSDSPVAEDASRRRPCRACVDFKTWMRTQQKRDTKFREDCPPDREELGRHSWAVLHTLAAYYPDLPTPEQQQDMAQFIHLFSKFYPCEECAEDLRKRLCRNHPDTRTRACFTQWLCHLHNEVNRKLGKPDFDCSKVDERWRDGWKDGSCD
# CendR NRP1 mod: alters CendR peptide binding to human NRP-1; FAM-RPARPAR peptide binding to NRP-1, fluorescence polarization; inhibition, % at 25 µM; O14786; actives 0.85% (n = 360,000);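 active = inhibition or corrected inhibition above about 18%, plus a signal ratio from 0.5 to 1.5, limit read from the data, passing the limit was not always enough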
# ERp5 block: inhibitors of human ERp5; Q15084; ERp5 insulin aggregation, absorbance 650 nm, 90 min; inhibition, % at 9.99 µM; actives 0.05% (n = 350,000); AID 651711;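 active = mean replicate inhibition above about 25%, with every replicate also reaching it, limit read from the data, passing the limit was not always enough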
# PglD DTNB: inhibitors of Campylobacter jejuni PglD acetyltransferase; purified PglD enzyme, DTNB colorimetric CoA detection; inhibition, % at 12.5 µM; actives 0.098% (n = 360,000); AID 602405; in the data active = inhibition above about 16%, passing the limit was not always enough
# Hits are given with their value; – = inactive; · = no result shown. Only a selection was taken, and hits are over-represented in it overall.
SMILES,PDI inh,ARNT TACC3 PPI,ALR H2O2 inh,CendR NRP1 mod,ERp5 block,PglD DTNB
CNC[C@H]1Oc2ccc(NC(=O)Nc3ccc4c(c3)OCO4)cc2C(=O)N([C@@H](C)CO)C[C@H]1C,·,–,·,·,–,–
COCC(=O)N(C)C[C@@H]1Oc2cc(C#Cc3cccnc3)ccc2S(=O)(=O)N([C@H](C)CO)C[C@@H]1C,·,–,·,·,–,–
COCC#Cc1cnc2c(c1)C(=O)N([C@@H](C)CO)C[C@@H](C)[C@@H](CN(C)S(=O)(=O)c1cn(C)cn1)O2,·,–,·,·,–,–
COC(=O)Cc1ccc(NC(=S)NCCCO)cc1,–,–,–,40.3,·,–
C=CCn1c(N)cc(=O)nc1SCC(=O)Nc1ccc(C(=O)OC)cc1,–,–,99,–,–,–
COc1ccc(C(=O)Nc2ccc3c(c2)C(=O)N(C)C[C@H](OC)[C@@H](C)CN(C)[C@H](C)CO3)cc1,·,–,·,·,–,–
CCCNC(=O)N1CC2(CN(S(=O)(=O)CC)C2)c2c(n(C)c3cc(OC)ccc23)[C@@H]1CO,·,·,·,·,–,·
COCCn1c(SCC(=O)OCc2ccccc2)nc2c1c(=O)[nH]c(=O)n2C,·,–,98,–,–,–
O=C(O)c1cccc(NC(=O)c2cccc(S(=O)(=O)Nc3cccc([N+](=O)[O-])c3)c2)c1,–,–,76,–,–,–
CO[C@@H]1CC[C@H]2CCOc3c(C#N)cccc3C(=O)N(C)CC3(CCCCC3)CC(=O)N(C)C[C@H]1O2,·,–,·,·,–,–
COc1cccc(/C=N/Nc2nnc(C)n2N)c1O,–,58,–,–,–,–
C/C=C/c1ccc([C@H]2[C@@H](CO)N(C(=O)C3CC3)[C@H]2CN(C)C(=O)C2CC2)cc1,·,–,·,·,·,–
O=C(COC(=O)c1ccc(N2CCCC2=O)cc1)Nc1ccccc1,–,–,–,–,–,–
Cc1ccc(S(=O)(=O)N2C[C@H]3[C@H]4C(=O)N(c5ccccc5)C(=O)[C@H]4CC(=O)[C@H]3[C@@H]2c2ccccc2F)cc1,·,·,·,25.0,–,–
CN(C)C(=O)c1cccc(-c2ccc([C@H]3[C@@H](CO)N4CCCCN(CCC(F)(F)F)C[C@@H]34)cc2)c1,·,–,·,·,–,–
CCC(=O)N1CC(=O)N2[C@@H](CO)[C@@H](c3ccc(C#CC4CCCCC4)cc3)[C@@H]2C1,·,·,·,·,–,·
COc1cccc(C(NC(C)=O)c2nc(-c3ccc(C)c(C)c3)cs2)c1 (stereo unspecified),–,·,·,34.4,–,–
S=c1[nH]nc(C2CCCCC2)n1/N=C/c1cccc(Br)c1,–,–,·,–,–,–
Cc1ccc(S(=O)(=O)N(C)C[C@@H]2OCCCC[C@@H](C)Oc3ccc(NC(=O)CCCN(C)C)cc3C(=O)N([C@@H](C)CO)C[C@H]2C)cc1,·,–,·,·,–,–
O=S(=O)(Nc1ncccn1)c1ccc(NC(=S)Nc2ccccc2)cc1,–,–,–,–,–,–
Cc1cc(=O)oc2cc(NS(=O)(=O)c3ccc(F)cc3)ccc12,–,–,–,36.6,–,–
Cc1oc(-c2ccc(Cl)cc2)nc1CS(=O)CC(=O)NCc1cccs1 (stereo unspecified),·,–,99,–,–,–
COc1ccccc1NC(=O)N1C[C@@H](O)COC[C@@H]2O[C@@H](CC(=O)NCc3ccccc3)CC[C@H]21,·,–,·,·,–,–
CCn1c(CNc2ccc(C)cc2)nnc1SCC(=O)NCc1ccccc1,–,–,86,–,–,–
CCCN1C[C@@H](C)[C@H](OC)CN(C)C(=O)c2cc(NC(=O)Nc3c(C)noc3C)ccc2OC[C@H]1C,·,–,·,·,–,–
SMILES,PDI inh,ARNT TACC3 PPI,ALR H2O2 inh,CendR NRP1 mod,ERp5 block,PglD DTNB
CN(Cc1ccco1)C(=O)C(Cc1ccccc1)NS(=O)(=O)c1ccc2c(c1)CCC(=O)N2 (stereo unspecified),–,–,78,–,–,–
COc1cccc(/C=N/Nc2cc(N3CCOCC3)ncn2)c1O,–,49,–,–,–,–
Cc1ccc(S(=O)(=O)Nc2cccc3c2O[C@H](CN(C)C(=O)Nc2ccc(F)cc2)[C@@H](C)CN([C@H](C)CO)C3=O)cc1,·,–,·,·,–,–
O=C(N/N=C/c1ccc(OC(=O)c2ccccc2)c([N+](=O)[O-])c1)c1ccc(O)cc1,–,–,94.0,–,·,–
C=CCn1c(-c2ccc(Cl)cc2)c[nH]c1=S,–,–,97,–,·,–
Cc1cccc(N2CCN(C(=O)CCn3c(=O)[nH]c4ccsc4c3=O)CC2C)c1 (stereo unspecified),–,·,99,–,–,–
